Test results from PubChem BioAssay (NCI).
Compounds without any hit were thinned out: in the full panel of roughly 83,000, 20% have a hit.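 Growth was measured after 48 h exposure to one concentration of compound in 96-well plates. Values under 10 count as active.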 Active and inactive are the calls of the source.

Tests used:
Assay in all cases: NCI-60 one-dose screen, 48 h (100 = growth as untreated, 0 = no growth, -100 = all killed)
HCT-15 colon = conditions: 10 µM unless noted
HT29 colon = conditions: 10 µM unless noted
SNB-75 CNS = conditions: 10 µM unless noted
SNB-19 CNS = conditions: 10 µM unless noted
PC-3 prostate = conditions: 10 µM unless noted
SK-MEL-5 melanoma = conditions: 10 µM unless noted
UACC-62 melanoma = conditions: 10 µM unless noted
LOX IMVI melanoma = conditions: 10 µM unless noted
SK-MEL-28 melanoma = conditions: 10 µM unless noted
SK-MEL-2 melanoma = conditions: 10 µM unless noted
EKVX NSCLC = conditions: 10 µM unless noted
SN12C renal = conditions: 10 µM unless noted
UO-31 renal = conditions: 10 µM unless noted
ACHN renal = conditions: 10 µM unless noted
A498 renal = conditions: 10 µM unless noted
CCRF-CEM leukemia = conditions: 10 µM unless noted
MOLT-4 leukemia = conditions: 10 µM unless noted
TK-10 renal = conditions: 10 µM unless noted
U251 CNS = conditions: 10 µM unless noted
CAKI-1 renal = conditions: 10 µM

Measured: growth

NS(=O)(=O)c1ccc(CCN2C(=O)/C(=C\c3ccc(Cl)cc3)C=C2c2ccc(Oc3ccccc3)cc2)cc1
inactive: HCT-15 colon 64.8% | HT29 colon 65.4% | SNB-75 CNS 77.9% | SNB-19 CNS 80.3% | PC-3 prostate 38.6% | SK-MEL-5 melanoma 77.4% | UACC-62 melanoma 68.8% | LOX IMVI melanoma 81% | SK-MEL-28 melanoma 79.8% | SK-MEL-2 melanoma 73% | EKVX NSCLC 60.1% | SN12C renal 78.2% | UO-31 renal 65.8% | ACHN renal 72.3% | A498 renal 80.8% | CCRF-CEM leukemia 81.4% | MOLT-4 leukemia 48.2%

CC(C)CNCC(O)COc1ccc(C(C)(C)c2ccc(OCC(O)CNCC(C)C)cc2)cc1 (configuration not stated)
inactive: HCT-15 colon 20.1% | SNB-75 CNS 63.9% | SNB-19 CNS 51.7% | PC-3 prostate 47.4% | EKVX NSCLC 69.4% | SN12C renal 67.5% | TK-10 renal 66.6% | A498 renal 59.8%
active: HT29 colon -8.67% | SK-MEL-5 melanoma -95% | UACC-62 melanoma -65.2% | LOX IMVI melanoma -79.9% | SK-MEL-28 melanoma -60.5% | SK-MEL-2 melanoma -6.06% | UO-31 renal -32.2% | CCRF-CEM leukemia 0.812% | MOLT-4 leukemia -35.8%

Cc1cccc(CC(=O)c2ccccc2)n1
inactive: HCT-15 colon 93.2% | HT29 colon 82.1% | SNB-75 CNS 84.6% | SNB-19 CNS 88.7% | PC-3 prostate 80.5% | SK-MEL-5 melanoma 96.6% | UACC-62 melanoma 74.7% | LOX IMVI melanoma 76.5% | SK-MEL-28 melanoma 105% | SK-MEL-2 melanoma 96.7% | EKVX NSCLC 79.2% | SN12C renal 94.5% | UO-31 renal 81.5% | TK-10 renal 95.6% | A498 renal 74.3% | CCRF-CEM leukemia 71.8% | MOLT-4 leukemia 90.5%

O=C(Nc1ccc(Cl)c(Cl)c1)Nc1ccc(Cl)c([N+](=O)[O-])c1
inactive: SNB-19 CNS 15.1% | SK-MEL-28 melanoma 12.8%
active: HCT-15 colon 5.16% | HT29 colon 2.02% | U251 CNS 6.28% | PC-3 prostate -0.546% | SK-MEL-5 melanoma -90.2% | UACC-62 melanoma 9.51% | LOX IMVI melanoma -19% | SK-MEL-2 melanoma -43.4% | EKVX NSCLC 4.27% | SN12C renal 6.3% | UO-31 renal 0.279% | TK-10 renal -0.585% | ACHN renal 1.36% | A498 renal -25.9% | CCRF-CEM leukemia 1.21% | MOLT-4 leukemia -30.9%

C#CCn1c(-c2cc(OC)c(OC)cc2Br)nc(-c2ccccc2)c1-c1ccccc1
inactive: HCT-15 colon 29.7% | SNB-75 CNS 43.1% | SNB-19 CNS 55% | PC-3 prostate 25.2% | SK-MEL-5 melanoma 12.4% | UACC-62 melanoma 40% | LOX IMVI melanoma 34.9% | SK-MEL-28 melanoma 69.8% | SK-MEL-2 melanoma 28.1% | EKVX NSCLC 37.4% | SN12C renal 69.6% | UO-31 renal 33.9% | TK-10 renal 67.1% | CCRF-CEM leukemia 39.2% | MOLT-4 leukemia 31.6%
active: HT29 colon 9%

COc1cccc(-c2nc3sccn3c2-c2ccnc(NCCNC(=O)c3ccccc3)n2)c1
inactive: HCT-15 colon 81.9% | HT29 colon 53.5% | SNB-75 CNS 92.6% | SNB-19 CNS 110% | PC-3 prostate 79.7% | SK-MEL-5 melanoma 55.3% | UACC-62 melanoma 24.6% | LOX IMVI melanoma 54.7% | SK-MEL-28 melanoma 64.2% | SK-MEL-2 melanoma 73.3% | EKVX NSCLC 106% | SN12C renal 84.3% | UO-31 renal 53.8% | ACHN renal 65.8% | CAKI-1 renal 84.4% | A498 renal 66.3% | CCRF-CEM leukemia 52.5% | MOLT-4 leukemia 53.4%

Cc1cc(Nc2ccc(Cl)c(Cl)c2)nc(N)n1
inactive: HCT-15 colon 97.3% | HT29 colon 86.9% | SNB-75 CNS 72.3% | SNB-19 CNS 107% | PC-3 prostate 89.6% | SK-MEL-5 melanoma 83.9% | UACC-62 melanoma 89.1% | LOX IMVI melanoma 100% | SK-MEL-28 melanoma 101% | SK-MEL-2 melanoma 102% | EKVX NSCLC 54.7% | SN12C renal 106% | UO-31 renal 86.2% | TK-10 renal 87.3% | A498 renal 78.8% | CCRF-CEM leukemia 98.5% | MOLT-4 leukemia 78.8%

COC(=O)CCCNS(=O)(=O)c1cc(C(=O)Nc2ccc(NC(=O)c3cc(S(=O)(=O)NCCCC(=O)OC)c(O)c(O)c3O)cc2)c(O)c(O)c1O
active: LOX IMVI melanoma 2.88%
inactive: HCT-15 colon 92.1% | HT29 colon 79.8% | SNB-75 CNS 95.1% | SNB-19 CNS 96.1% | PC-3 prostate 83.3% | SK-MEL-5 melanoma 93.6% | UACC-62 melanoma 76.7% | SK-MEL-28 melanoma 110% | SK-MEL-2 melanoma 98.6% | EKVX NSCLC 84.3% | SN12C renal 85.3% | UO-31 renal 82.9% | TK-10 renal 94.9% | A498 renal 104% | CCRF-CEM leukemia 58.6% | MOLT-4 leukemia 87.6%

C=CC(=O)Nc1cccc(Nc2nc(Nc3ccc(OCCOC(F)F)cc3)ncc2F)c1
active: SNB-75 CNS 4.93% | SK-MEL-2 melanoma 0.225% | UO-31 renal 6.93% | ACHN renal 4.89% | A498 renal -35.4%
inactive: HCT-15 colon 22.4% | HT29 colon 33.8% | SNB-19 CNS 55.7% | PC-3 prostate 40.7% | SK-MEL-5 melanoma 79.6% | UACC-62 melanoma 24.1% | LOX IMVI melanoma 18% | SK-MEL-28 melanoma 68% | EKVX NSCLC 67.6% | SN12C renal 22% | CAKI-1 renal 11.3% | CCRF-CEM leukemia 24.8% | MOLT-4 leukemia 33.5%

CNC(=O)NN
inactive: HCT-15 colon 87.3% | HT29 colon 107% | SNB-75 CNS 88.3% | SNB-19 CNS 105% | PC-3 prostate 93.4% | SK-MEL-5 melanoma 103% | UACC-62 melanoma 104% | LOX IMVI melanoma 102% | SK-MEL-28 melanoma 112% | SK-MEL-2 melanoma 119% | EKVX NSCLC 91.5% | SN12C renal 110% | UO-31 renal 71.7% | TK-10 renal 111% | ACHN renal 88.9% | A498 renal 93.2% | CCRF-CEM leukemia 65.8% | MOLT-4 leukemia 105%

COc1cc(/C=C2/Oc3cc4occc4c(OC)c3C2=O)ccc1OCC(=O)Nc1ccncc1
inactive: HCT-15 colon 112% | HT29 colon 104% | SNB-75 CNS 96.5% | SNB-19 CNS 106% | PC-3 prostate 95.5% | SK-MEL-5 melanoma 100% | UACC-62 melanoma 93.5% | LOX IMVI melanoma 99.5% | SK-MEL-28 melanoma 117% | SK-MEL-2 melanoma 102% | EKVX NSCLC 97.4% | SN12C renal 104% | UO-31 renal 70.3% | TK-10 renal 127% | A498 renal 111% | CCRF-CEM leukemia 103% | MOLT-4 leukemia 110%

OCCOCC(F)(F)F
inactive: HCT-15 colon 108% | HT29 colon 105% | SNB-75 CNS 88.3% | SNB-19 CNS 117% | PC-3 prostate 97.8% | SK-MEL-5 melanoma 107% | UACC-62 melanoma 113% | LOX IMVI melanoma 112% | SK-MEL-28 melanoma 98.5% | SK-MEL-2 melanoma 119% | EKVX NSCLC 97.9% | SN12C renal 116% | UO-31 renal 94.1% | TK-10 renal 116% | ACHN renal 108%
active: CCRF-CEM leukemia -0.0215%

C=C1C(=O)O[C@H]2[C@H]1CC/C(C(=O)NCCOCCOCC(=O)Nc1ccc(OC)c(C(N)=O)c1O)=C\CC[C@@]1(C)O[C@@H]21
inactive: HCT-15 colon 101% | HT29 colon 88.1% | SNB-75 CNS 83.1% | SNB-19 CNS 95.1% | PC-3 prostate 97% | SK-MEL-5 melanoma 102% | UACC-62 melanoma 92.6% | LOX IMVI melanoma 95.3% | SK-MEL-28 melanoma 84.7% | SK-MEL-2 melanoma 82.1% | EKVX NSCLC 95.7% | SN12C renal 94.3% | UO-31 renal 87.3% | TK-10 renal 76.1% | A498 renal 105% | CCRF-CEM leukemia 64.6% | MOLT-4 leukemia 66.2%

Cc1cc(O[C@@H]2O[C@@H](C)[C@H](O)[C@@H](O)[C@H]2O)c2c3c(c(O[C@@H]4O[C@@H](C)[C@H](O)[C@@H](O)[C@H]4O)cc2c1)C(=O)c1c(O)cccc1C3=O
active: A498 renal -53%
inactive: HCT-15 colon 87.9% | HT29 colon 72.4% | SNB-75 CNS 52.2% | SNB-19 CNS 94.3% | PC-3 prostate 56.7% | SK-MEL-5 melanoma 67.8% | UACC-62 melanoma 65.6% | LOX IMVI melanoma 74% | SK-MEL-28 melanoma 90.8% | SK-MEL-2 melanoma 90.4% | EKVX NSCLC 76.7% | SN12C renal 54.2% | UO-31 renal 11.7% | CAKI-1 renal 60.3% | CCRF-CEM leukemia 82.6% | MOLT-4 leukemia 68.8%

COc1ccc(CNc2nc3ccccc3c3c(=O)c4ccccc4sc23)cc1OC
inactive: HCT-15 colon 90.2% | HT29 colon 73% | SNB-75 CNS 21.8% | SNB-19 CNS 86.5% | U251 CNS 79.8% | PC-3 prostate 72.9% | SK-MEL-5 melanoma 78% | LOX IMVI melanoma 82.7% | SK-MEL-28 melanoma 93.3% | SK-MEL-2 melanoma 102% | EKVX NSCLC 84.3% | SN12C renal 82.5% | UO-31 renal 85% | ACHN renal 40.2% | A498 renal 64.2% | CCRF-CEM leukemia 84.8% | MOLT-4 leukemia 86.6%

CCOC(=O)c1cnc2c(OC)ccc(OC)c2c1Cl
inactive: HCT-15 colon 107% | HT29 colon 117% | SNB-75 CNS 82.7% | SNB-19 CNS 114% | PC-3 prostate 93.6% | SK-MEL-5 melanoma 107% | LOX IMVI melanoma 91.1% | SK-MEL-28 melanoma 120% | SK-MEL-2 melanoma 127% | EKVX NSCLC 115% | SN12C renal 110% | UO-31 renal 88.3% | TK-10 renal 106% | ACHN renal 100% | A498 renal 91.8% | MOLT-4 leukemia 113%
active: CCRF-CEM leukemia 5.54%

CC(C)C1(C(C)C)NC(=O)NC1=O
inactive: HCT-15 colon 110% | HT29 colon 103% | SNB-75 CNS 94.5% | SNB-19 CNS 101% | PC-3 prostate 93.3% | SK-MEL-5 melanoma 91.5% | UACC-62 melanoma 106% | LOX IMVI melanoma 102% | SK-MEL-28 melanoma 95.9% | SK-MEL-2 melanoma 108% | EKVX NSCLC 92.7% | SN12C renal 99% | UO-31 renal 78.4% | ACHN renal 106% | CAKI-1 renal 88.9% | A498 renal 93.8% | CCRF-CEM leukemia 93.7% | MOLT-4 leukemia 97.6%
